# Screening data (PubChem BioAssay)
# ASM inhibitor: Inhibitors of Secretory Acid Sphingomyelinase (S-ASM): qHTS; Potency, µM (top dose mostly 57.5 µM), inactives show at the highest dose activity change, negative = inhibition, most hits filed as inhibitors; 340,000 tested, 0.006% active; AID 504937, 2011; placental ASM, HMU-PC fluorogenic substrate, 60 min; active means well fitted inhibition curve with a large enough effect; inconclusive means small, poorly fitted or top-dose-only effect; inactive means no such curve, though single readings can be large or run the other way; further: potency means the concentration at half of the fitted maximal effect
#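 Fluorogenic HMU-PC substrate (9 uM final) is turned over by placental ASM in 60 min at 37 C after a 10 min compound preincubation. Reaction ended by alkaline stop (pH 10), with fluorescence read at 386/447 nm.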
# CtBP-E1A inh: qHTS Assay for Inhibitors of the CtBP/E1A Interaction; CtBP / adenovirus E1A interaction (AlphaScreen); AlphaScreen GST-E1A/His-CtBP binding, 1536-well; stronger effect = lower value; activity change, % (test concentration not listed); 340,000 tested, 0.49% active; further: on the % scale 0 is the no-effect control and ±100 the full control effect
#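 Homogeneous bead-based format: GST-tagged E1A captured on glutathione donor beads, His-tagged CtBP on nickel acceptor beads; compounds precede bead addition by 2 h at 37 °C.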
# Six1-Eya2 blk: qHTS Assay for Inhibitors of the Six1/Eya2 Interaction | Homeobox protein SIX1 (Homo sapiens) + Protein phosphatase EYA2 (Homo sapiens), … | AlphaScreen GST-Six1/His-Eya2 binding, biochemical; stronger effect = lower value | activity change, % (test concentration not listed) | 360,000 tested, 0.56% active | AID 651725, 2012; further: on the % scale 0 is the no-effect control and ±100 the full control effect
# Target sequence (O00167 whole entry, looked up): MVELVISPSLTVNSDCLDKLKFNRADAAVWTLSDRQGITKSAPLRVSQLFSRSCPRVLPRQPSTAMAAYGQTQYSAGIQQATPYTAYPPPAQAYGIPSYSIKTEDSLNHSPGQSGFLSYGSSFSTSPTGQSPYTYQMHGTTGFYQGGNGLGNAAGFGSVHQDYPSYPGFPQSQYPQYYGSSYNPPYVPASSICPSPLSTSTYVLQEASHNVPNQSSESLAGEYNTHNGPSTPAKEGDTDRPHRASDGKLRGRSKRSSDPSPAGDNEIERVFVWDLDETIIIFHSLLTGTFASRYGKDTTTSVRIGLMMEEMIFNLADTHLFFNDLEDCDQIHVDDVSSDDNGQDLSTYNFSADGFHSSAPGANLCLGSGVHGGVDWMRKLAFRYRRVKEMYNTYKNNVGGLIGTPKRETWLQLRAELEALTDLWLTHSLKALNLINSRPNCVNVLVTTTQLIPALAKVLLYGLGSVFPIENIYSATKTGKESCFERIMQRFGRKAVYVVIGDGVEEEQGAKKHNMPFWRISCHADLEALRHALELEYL
# Target sequence (Q15475 whole entry, looked up): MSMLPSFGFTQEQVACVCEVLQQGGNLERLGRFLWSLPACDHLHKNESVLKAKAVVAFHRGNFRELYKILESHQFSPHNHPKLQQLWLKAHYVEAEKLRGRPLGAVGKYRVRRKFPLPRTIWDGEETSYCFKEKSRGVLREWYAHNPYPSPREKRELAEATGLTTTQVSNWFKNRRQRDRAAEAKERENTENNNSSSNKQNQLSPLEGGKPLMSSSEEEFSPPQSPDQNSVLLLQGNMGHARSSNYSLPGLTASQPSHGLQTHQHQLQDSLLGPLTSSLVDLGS
#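 GST-Six1 + His-Eya2 (5X stock: 250/500 nM); Tris pH 8.0, 300 mM NaCl, 0.05% BSA, 0.02% Tween 20; GSH donor/Ni acceptor beads; 1 h 37 °C dark; AlphaScreen readout.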
# TSHR antagonist: Antagonists of the Thyroid Stimulating Hormone Receptor: HTS campaign; Thyrotropin receptor (Homo sapiens), P16473; TSHR-expressing cells, TSH-stimulated cAMP HTRF, 2 h; stronger effect = lower value; activity change, negative = inhibition, % at 11.5 µM; 330,000 tested, 0.2% active;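 active means activity change below a set negative limit, meaning inhibition stronger than a set level, cut at about -70% in these data; inconclusive means activity change between two set negative limits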; further: on the % scale 0 is the no-effect control and ±100 the full control effect
#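 Read-out is FRET at 665 nm (cryptate excitation 337 nm) from a cryptate-tagged anti-cAMP antibody, competed by cell cAMP against cAMP-d2. Compounds are tested on freshly harvested TSHR cells challenged with 4nM TSH (EC80) for 2 hours at 37 deg C.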
# BCR signal inh: qHTS Assay to Find Inhibitors of Chronic Active B-Cell Receptor Signaling. ABC-DLBCL IkBa-CBG/CBR reporter, luminescence ratio, 4 h. Potency, µM (top dose mostly 46.1 µM), inactives show at the highest dose activity change, negative = inhibition, most hits filed as inhibitors. 340,000 tested, 0.05% active; active means well fitted inhibition curve with a large enough effect in the signal ratio, with a control signal flat, not every such curve was filed as active; inconclusive means small, poorly fitted or top-dose-only effect, or effect the other way, or a change in a side signal; the % refers to the signal ratio;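 further: potency means the concentration at half of the fitted maximal effect; plate controls were basal doxycycline-induced cells for no effect and cells given 10 µM MG132 for full effect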
#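 Cell line TMD8 (human ABC DLBCL), stably expressing tet-inducible CBG68-IkBa fusion and CBR; IMDM/0.5% FBS; cpd up to 46 uM; dox induction, 4 h, 37C/5% CO2; dual luminescence; green/red ratio; MG132 control.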
# Starred values were filed as active, the others as inactive; i = inactive; u = inconclusive; x = no result shown. Shown are actives, neighbours in structure and some others; about 0.85% of the full set was active somewhere. Unless noted, no stated cut-off is given here; in the data, active means activity change below about -65%; inconclusive means mostly about -30% to -63%; inactive means weaker than that.
SMILES,ASM inhibitor,CtBP-E1A inh,Six1-Eya2 blk,TSHR antagonist,BCR signal inh
Oc1c(C(c2ccc(Cl)cc2Cl)N2CCCC2)sc2nc(-c3ccco3)nn12 (stereo not drawn),x,x,x,x,22.7%
O=C(CNS(=O)(=O)c1ccc([N+](=O)[O-])cc1)N/N=C/c1ccc(O)cc1O,-0.2%,u,-72.7*,3.2,1.7%
CC(=O)OCC1=C(C(=O)OC(C)(C)C)N2C(=O)[C@@H](NC(=O)Cc3ccccc3)[C@H]2SC1,-3.8%,-0.5,-7.4,x,x
COc1cccc(/C=N\NC(=O)Cn2nnc3ccccc32)c1O,8.2%,-93.2*,-92.8*,-9.4,-4.1%
O=C(Oc1ccc2c(c1)OCC2=O)c1ccc(Cl)cc1,-0.4%,-14.1,-65.8*,-1.8,12.0%
COc1ccccc1C(NC(C)=O)c1cc(Cl)c2cccnc2c1O (stereo not drawn),4.8%,u,u,-6.3,u
CC(=O)Nc1ccc2[nH]c3ccccc3c2c1,2.5%,2.9,1.5,-5.0,-7.7%
COc1ccc(OC)c2[nH]c(C(=O)N/N=C/c3ccccc3O)cc12,-2.7%,x,-73.7*,-11.3,-11.5%
COc1ccc(N=NC2C(=O)N(c3ccccc3)N=C2C)cc1 (stereo not drawn),-17.4%,u,-73.3*,23.2,u
Cc1ccnc(Nc2nc(-c3c(C)nc4sccn34)cs2)c1,-6.4%,-78.3*,-68.1*,-19.5,u
O=[N+]([O-])c1ccc(O)c(/C=N/Nc2ccccn2)c1,-4.9%,-92.1*,-90.4*,-14.9,u
COCCNC(=O)C(c1ccc(O)cc1)N(Cc1ccccc1)C(=O)CCC(=O)Nc1nccs1 (stereo not drawn),-2.8%,-1.8,-9.4,-3.2,1.5%
COc1cc(/C=N/NC(=O)Cn2nnc3ccccc32)ccc1O,7.5%,x,-1.0,5.3,-20.4%
COc1cccc(CNc2ccc(S(=O)(=O)Nc3nccs3)cc2)c1O,-1.9%,-25.0,-21.6,56.4,u
CN(C)c1ccc(NC(=O)c2ccc(COc3cccc(Cl)c3)o2)cc1,-11.7%,u,-71.5*,-11.4,-27.9%
COc1cccc(C=NNc2nnc(NN=Cc3cccc(OC)c3OC)c3ccccc23)c1OC,-8.7%,-86.4*,-78.4*,x,x
CC1(C)CC(=O)c2cc(C(=O)O)c(=O)n(-c3ccccc3)c2C1,11.1%,-0.5,-86.8*,2.4,11.3%
CCC1Sc2ccccc2N(CC(=O)NCc2ccc(C)cc2)C1=O (stereo not drawn),x,x,x,x,-1.0%
CCCOc1ccc(C2C(=O)N(C3CCCCC3)CC(=O)N2CCc2ccccc2)cc1OC (stereo not drawn),x,x,x,x,-2.6%
O=C(/C=C/c1ccc([N+](=O)[O-])cc1)OCC(=O)N1CCCCCC1,-1.9%,-72.2*,-9.6,-5.7,u
CC(C)CC(N)c1csc(Nc2ccccn2)n1 (stereo not drawn),x,-89.2*,-83.3*,x,x
O=C(Nc1nc(-c2ccccn2)cs1)c1ccc(Cl)s1,-15.6%,u,u,13.0,-1.6%
Oc1c(CN2CCCCC2)cc(COCc2ccccc2)c2cccnc12,3.4%,-3.4,-84.9*,20.9,u
O=C(NN=C(c1ccccc1)c1ccccn1)c1ccccc1,0.2%,6.4,-68.2*,4.1,u
Cc1ccc(CN2C(=O)c3ccccc3Sc3ccc(C(=O)NCCCN4CCOCC4)cc32)cc1,0.2%,x,2.5,-138.0*,u
SMILES,ASM inhibitor,CtBP-E1A inh,Six1-Eya2 blk,TSHR antagonist,BCR signal inh
Cc1ccc(C)c(NC(=S)c2ccccn2)c1,-0.7%,-67.3*,u,-3.3,u
COc1cccc(/C=N/NC(=O)C(=O)N/N=C/c2cccc(OC)c2O)c1O,1.4%,u,u,-4.8,3.9%
CC(=NNC(=S)N1CC2CCC(CC2)C1)c1cnccn1,-3.2%,-93.9*,-92.1*,x,x
CCOC(=O)c1cc(-c2ccccc2)n(-c2cccc(C(=O)Nc3cccc(C)c3)c2)c1C,x,x,x,x,17.5%
COc1ccc(NS(=O)(=O)c2ccc(-n3cccn3)cc2)cc1OC,x,x,x,x,-2.8%
COc1cccc(/C=N/NC(=O)C(=O)NCc2ccco2)c1OC,0.7%,1.9,-2.0,-0.5,10.8%
CCOc1ccc(N(CC(=O)NCc2ccc(F)cc2)C(=O)CCC(=O)Nc2nccs2)cc1,-0.4%,0.5,3.6,-94.6*,-0.7%
O=C(NCc1ccccc1Cl)C(=O)NCC(c1ccco1)S(=O)(=O)c1cccs1 (stereo not drawn),x,x,x,x,-21.9%
CCOC(=O)c1c2c3c(cccc3[nH]c1=O)C(=O)c1ccccc1-2,-0.5%,u,u,-1.5,1.1%
O=C(NCc1ccccn1)c1ccc(NS(=O)(=O)c2cccc([N+](=O)[O-])c2)cc1,-2.8%,-8.3,-2.4,12.7,-1.1%
O=C(O)COc1ccccc1C(Nc1ccccn1)c1cc(Cl)c2cccnc2c1O (stereo not drawn),0.3%,-84.8*,u,-2.6,-4.0%
COc1cccc(/C=N/NC(=O)C(=O)N2CCCCCC2)c1O,-1.2%,-89.4*,-82.5*,4.9,-3.0%
COCCCNC(=S)N/N=C/c1ccccc1O,i,x,-89.6*,6.4,u
Fc1ccc(N2CCN(c3ncnc4[nH]ncc34)CC2)cc1,x,x,x,x,-0.2%
COCc1cc(=O)[nH]c(Nc2nc3ccccc3o2)n1,-3.4%,-84.9*,-73.8*,-30.8,u
CC(C)(C)c1ccc(OCCNC(=O)c2ncn[nH]2)cc1,-1.3%,-65.9*,-66.9*,3.3,u
O=C(NC(NCc1ccccn1)(C(F)(F)F)C(F)(F)F)c1ccco1,6.7%,u,-73.4*,-3.0,0.1%
CCCN(CCC)C(=O)c1c[nH]c2ccc(S(=O)(=O)N(C)c3ccc(Cl)cc3)cc2c1=O,x,x,x,x,19.2%
CCOC(=O)c1c2c3c(cccc3n(C)c1=O)C(=O)c1ccccc1-2,-12.4%,-82.7*,-68.6*,-8.0,6.2%
CC(=O)N1c2ccc(S(=O)(=O)NCCC(=O)Nc3ccccc3C)cc2CC1C (stereo not drawn),-2.1%,1.4,5.6,-133.4*,-7.3%
O=C(Nc1cccc(-c2nnc(-c3ccccc3)o2)c1)c1ccco1,-2.8%,-7.3,-12.0,-10.1,u
CCOc1cc(C2NC(=O)NC(C)=C2C(=O)OCc2ccccc2)ccc1O (stereo not drawn),1.4%,6.2,-68.8*,12.2,u
O=Nc1ccc2oc(=O)ccc2c1,x,x,x,-14.0,x
COc1ccc(CNC(=O)c2ccc3c(c2)N(Cc2cccc(Cl)c2)C(=O)c2ccccc2S3)c(OC)c1,x,x,x,x,0.4%
COc1cccc(-c2nc(CS(=O)(=O)CC(=O)N3CCN(c4ccccn4)CC3)c(C)o2)c1,3.0%,-26.3,-12.4,2.4,4.0%
CCC(CC)C(=O)c1c[nH]c(C(=O)NN)c1,2.9%,-13.9,-0.2,3.8,22.4µM*
